Common to all, as to conditions: mRNA level, 48 h; actives raise or lower the signal
Read-out in experiment [1]: Insulin-like growth factor-binding protein 1 (IGFBP1), IGFBP1 (gene 3484)
Description: LTEA_HepaRG_IGFBP1: Life Technologies and Expression Analysis (LTEA) Assay for Insulin-like growth factor-binding protein 1 (IGFBP1) using HepaRG (AID 2283508). A digest of the protocol:
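Read-out is qRT-PCR transcript level normalized to three housekeeping genes, fitted in both directions against 0.5% DMSO. Differentiated HepaRG cells received eight half-log concentrations (top 100 uM) in duplicate for 48 h in serum-free induction medium.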

Read-out in experiment [2]: Interleukin 6 (IL6), IL6 (gene 3569)
Description: LTEA_HepaRG_IL6: Life Technologies and Expression Analysis (LTEA) Assay for Interleukin 6 (IL6) using HepaRG (AID 2283509). In outline:
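Changes in IL6 mRNA, up or down relative to 0.5% DMSO controls, were derived from concentration-response curves in human HepaRG cells treated for 48 h at up to 100 uM, with ACTB, GAPDH and POLR2A as normalizers.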

Read-out in experiment [3]: Interleukin 6 Receptor (IL6R), IL6R (gene 3570)
Description: LTEA_HepaRG_IL6R: Life Technologies and Expression Analysis (LTEA) Assay for Interleukin 6 Receptor (IL6R) using HepaRG (AID 2283510).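 For AC50: differentiated human HepaRG liver cells in serum-free induction medium; TaqMan qRT-PCR signal normalized to ACTB GAPDH and POLR2A housekeeping genes.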 In outline: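 In this HepaRG screen, test chemicals act on cells for 48 h at up to 100 uM (eight half-log points, duplicate wells). IL6R expression is quantified by qRT-PCR after normalization to ACTB, GAPDH and POLR2A, with DMSO as baseline.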

Read-out in experiment [4]: Potassium channel subfamily K member 1 (KCNK1), KCNK1 (gene 3775)
The experiment can be described thus: LTEA_HepaRG_KCNK1: Life Technologies and Expression Analysis (LTEA) Assay for Potassium channel subfamily K member 1 (KCNK1) using HepaRG (AID 2283511). A digest of the protocol:
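Human HepaRG cultures receive test chemicals for 48 h in 0.5% DMSO, top concentration 100 uM with half-log dilutions. Induction or suppression of KCNK1 mRNA relative to DMSO is derived by bidirectional fitting of qRT-PCR data.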

Read-out in experiment [5]: Keratin 19 (KRT19), KRT19 (gene 3880)
Description: LTEA_HepaRG_KRT19: Life Technologies and Expression Analysis (LTEA) Assay for Keratin 19 (KRT19) using HepaRG (AID 2283512). In outline: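 KRT19 transcript measured by TaqMan qRT-PCR, referenced to three housekeeping genes, after HepaRG cells received test chemicals for 48 h. Eight half-log concentrations, top 100 uM, 0.5% DMSO vehicle; increases and decreases both fitted.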

Read-out in experiment [6]: JUN Transcription Factor, JUN (gene 3725)
Description: LTEA_HepaRG_JUN: Life Technologies and Expression Analysis (LTEA) Assay for JUN Transcription Factor using HepaRG (AID 2283513). In outline: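 Gene-expression endpoint: JUN mRNA (qRT-PCR, normalized to three reference genes) in HepaRG cultures treated 48 h with chemicals, duplicate wells, 100 uM maximum with half-log dilutions; bidirectional fitting relative to 0.5% DMSO.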

Read-out in experiment [7]: MicroRNA 122 (MIR122), gene 406906
Description: LTEA_HepaRG_MIR122: Life Technologies and Expression Analysis (LTEA) Assay for MicroRNA 122 (MIR122) using HepaRG (AID 2283516). Note: the transcript read is the microRNA miR-122. A digest of the protocol:
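Changes in transcript abundance, up or down relative to 0.5% DMSO vehicle, were scored after 48 h chemical treatment of HepaRG cells (maximum 100 uM). Quantification used TaqMan qRT-PCR normalized to housekeeping genes.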

Read-out in experiment [8]: matrix metalloproteinase-10 (MMP10), MMP10 (gene 4319)
Description: LTEA_HepaRG_MMP10: Life Technologies and Expression Analysis (LTEA) Assay for matrix metalloproteinase-10 (MMP10) using HepaRG (AID 2283517). In outline:
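In differentiated HepaRG cultures kept in 0.5% DMSO, test chemicals act for 48 h over an eight-point range with a top dose of 100 uM. Expression is then quantified by TaqMan RT-PCR against ACTB, GAPDH and POLR2A.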

Read-out in experiment [9]: MYC, MYC (gene 4609)
Description: LTEA_HepaRG_MYC: Life Technologies and Expression Analysis (LTEA) Assay for MYC using HepaRG (AID 2283518). In outline: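 MYC transcript changes, up or down relative to 0.5% DMSO, from TaqMan qRT-PCR normalized to three housekeeping genes. Human HepaRG cultures received chemicals for 48 h at eight half-log concentrations up to 100 uM, in duplicate.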

Read-out in experiment [10]: matrix metalloproteinase-3 (MMP3), MMP3 (gene 4314)
The experiment can be described thus: LTEA_HepaRG_MMP3: Life Technologies and Expression Analysis (LTEA) Assay for matrix metalloproteinase-3 (MMP3) using HepaRG (AID 2283519). A digest of the protocol:
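Human liver HepaRG cultures received chemicals (top concentration 100 uM, 0.5% DMSO) for 48 h in duplicate. MMP3 mRNA induction or loss was then assessed via TaqMan qRT-PCR with housekeeping-gene normalisation.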

Read-out in experiment [11]: Paternally Expressed 10 (PEG10), PEG10 (gene 23089)
The experiment can be described thus: LTEA_HepaRG_PEG10: Life Technologies and Expression Analysis (LTEA) Assay for Paternally Expressed 10 (PEG10) using HepaRG (AID 2283520).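 For AC50: PEG10 transcript by qRT-PCR normalised to ACTB GAPDH and POLR2A.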 In outline: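 After 48 h exposure of differentiated HepaRG cells (0.5% DMSO vehicle, eight concentrations up to 100 uM, duplicates), PEG10 mRNA was measured by TaqMan qRT-PCR. Values were normalised to endogenous control genes and analysed bidirectionally against vehicle.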

Read-out in experiment [12]: Protein phosphatase 2A (PPP2R4), PTPA (gene 5524)
The experiment can be described thus: LTEA_HepaRG_PPP2R4: Life Technologies and Expression Analysis (LTEA) Assay for Protein phosphatase 2A (PPP2R4) using HepaRG (AID 2283522). A digest of the protocol: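 Using HepaRG cultures maintained in 0.5% DMSO, chemicals are tested 48 h at up to 100 uM in duplicate. Induction or suppression of PPP2R4 mRNA, measured by qRT-PCR, is fitted bidirectionally against the vehicle baseline.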

Read-out in experiment [13]: Phosphatase and tensin (PTEN), PTEN (gene 5728)
Description: LTEA_HepaRG_PTEN: Life Technologies and Expression Analysis (LTEA) Assay for Phosphatase and tensin (PTEN) using HepaRG (AID 2283523). A digest of the protocol:
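Expression of PTEN is quantified in the human liver line HepaRG following two days of dosing (top concentration 100 uM, half-log dilutions, 0.5% DMSO). Values derive from bidirectional curve fitting relative to DMSO controls.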

Read-out in experiment [14]: solute carrier (SLC22A1), SLC22A1 (gene 6580)
Description: LTEA_HepaRG_SLC22A1: Life Technologies and Expression Analysis (LTEA) Assay for solute carrier (SLC22A1) using HepaRG (AID 2283524).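 For AC50: differentiated human HepaRG liver cells in serum-free induction medium; TaqMan qRT-PCR normalized to ACTB GAPDH and POLR2A housekeeping genes.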 A digest of the protocol: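 Transcript induction or suppression of SLC22A1 in human HepaRG cultures is scored after 48 h chemical treatment, with DMSO (0.5%) as baseline for bidirectional fitting. Concentrations span eight half-log points topping at 100 uM.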

Read-out in experiment [15]: Pyruvate Dehydrogenase Kinase 4 (PDK4), PDK4 (gene 5166)
The experiment can be described thus: LTEA_HepaRG_PDK4: Life Technologies and Expression Analysis (LTEA) Assay for Pyruvate Dehydrogenase Kinase 4 (PDK4) using HepaRG (AID 2283525). A digest of the protocol: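 Eight-point, half-log concentration series (max 100 uM, 0.5% DMSO) applied to differentiated HepaRG cells for 48 h in duplicate. Endpoint: PDK4 mRNA induction or repression by qRT-PCR against DMSO baseline.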

Read-out in experiment [16]: NAD(P)H dehydrogenase [quinone] 1 (NQO1), NQO1 (gene 1728)
The experiment can be described thus: LTEA_HepaRG_NQO1: Life Technologies and Expression Analysis (LTEA) Assay for NAD(P)H dehydrogenase [quinone] 1 (NQO1) using HepaRG (AID 2283526). A digest of the protocol:
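In this assay, gene expression is read by qRT-PCR after 48 h exposure of HepaRG cells to eight concentrations (max 100 uM, half-log) in 0.5% DMSO. Each chemical runs in duplicate, and activity is scored relative to vehicle.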

Read-out in experiment [17]: Nuclear factor erythroid 2-related factor 2 (Homo sapiens) (UniProt Q16236)
The experiment can be described thus: LTEA_HepaRG_NFE2L2: Life Technologies and Expression Analysis (LTEA) Assay for Nuclear factor erythroid 2-related factor 2 (NFE2L2) Transcription Factor using HepaRG (AID 2283527).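 For outcome: TaqMan qRT-PCR transcript level normalised to ACTB GAPDH and POLR2A housekeeping genes.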 A digest of the protocol: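 Human liver HepaRG line treated in duplicate for 48 h with an eight-point series topping at 100 uM. Gene expression of NFE2L2 by qRT-PCR, bidirectionally fitted against the vehicle control.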

Read-out in experiment [18]: Lipoprotein lipase (LPL), LPL (gene 4023)
The experiment can be described thus: LTEA_HepaRG_LPL: Life Technologies and Expression Analysis (LTEA) Assay for Lipoprotein lipase (LPL) using HepaRG (AID 2283515). In outline:
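Concentration-response testing used half-log steps from 100 uM in 0.5% DMSO on human HepaRG cells, 48 h, duplicate wells. Phenobarbital 1 mM served as induction control; LPL mRNA was normalized to ACTB, GAPDH, POLR2A.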

Activity calls are given as the source filed them. Rule for the calls: active = hit-call score of the fitted dose curve at least 0.9, where 1 is the maximum; inactive = score below 0.9.

Sequence of Nuclear factor erythroid 2-related factor 2 (Homo sapiens) (Q16236 whole entry, looked up): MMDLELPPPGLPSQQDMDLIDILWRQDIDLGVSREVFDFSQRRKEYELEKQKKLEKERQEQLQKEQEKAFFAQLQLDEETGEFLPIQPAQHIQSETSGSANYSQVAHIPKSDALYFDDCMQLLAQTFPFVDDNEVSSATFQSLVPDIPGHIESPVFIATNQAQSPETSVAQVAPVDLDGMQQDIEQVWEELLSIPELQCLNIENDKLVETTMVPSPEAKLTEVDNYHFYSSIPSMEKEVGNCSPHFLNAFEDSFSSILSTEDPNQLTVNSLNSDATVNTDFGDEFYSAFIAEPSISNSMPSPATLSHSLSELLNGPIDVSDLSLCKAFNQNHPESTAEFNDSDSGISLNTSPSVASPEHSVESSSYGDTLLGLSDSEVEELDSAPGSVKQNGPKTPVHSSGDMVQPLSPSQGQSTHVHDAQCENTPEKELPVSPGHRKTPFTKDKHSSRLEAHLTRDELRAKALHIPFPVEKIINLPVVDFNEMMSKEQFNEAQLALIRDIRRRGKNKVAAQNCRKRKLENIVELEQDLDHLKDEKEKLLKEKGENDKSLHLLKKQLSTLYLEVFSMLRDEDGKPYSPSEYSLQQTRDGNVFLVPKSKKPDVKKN

The term AC50 denotes the concentration at which the activity in the assay is half-maximal. Regarding `CCCCSP(=O)(SCCCC)SCCCC`, the AC50 was 64.2 µM (active) in experiment [1]; 1.7 µM (active) in experiment [5]; 78.9 µM (active) in experiment [14]; 77.5 µM (active) in [15]; 78 µM (active) in [17]. The compound was called inactive in experiment [2], in experiment [3], in [4], in [6], in experiment [7] and in [8]. For the same compound, the result in experiment [9], in [10], in [11], in [12], in experiment [13] and in [16] was inactive.

Regarding `CSC1=N[C@@](C)(c2ccccc2)C(=O)N1Nc1ccccc1`, the concentration at half-maximal activity (AC50) in [1] was 31.6 µM (active); in experiment [2], 33.3 µM (active); in [3], 16.5 µM (active); in [5], 18.7 µM (active); in [7] it was 50 µM (active); in experiment [9], 31.2 µM (active). In addition, the half-maximal activity concentration (AC50) is 20.1 µM (active) in [11], 34.2 µM (active) in experiment [14], 12.7 µM (active) in experiment [15] and 68.6 µM (active) in experiment [17]. For the same compound, the result in experiment [4], in experiment [6], in [8], in experiment [10], in experiment [12] and in experiment [13] was inactive. Also, the call in experiment [16] was inactive.

In the case of `N#CSCSC#N`, the result in experiment [1], in [2], in experiment [4], in experiment [6], in experiment [9] and in experiment [10] was inactive. In addition, the result in experiment [11], in experiment [12], in experiment [13], in experiment [15], in [16] and in [17] was inactive. Moreover, the AC50 in [3] was 68.4 µM (active); in experiment [5], 90.1 µM (active); in experiment [18], 78.1 µM (active); in experiment [7] it was 65.1 µM (active); in experiment [8], 83 µM (active); in experiment [14], 74.2 µM (active).

For `C[N+]1(C)CCCCC1`, the compound was called inactive in experiment [1], in [2], in experiment [3], in [4], in [5] and in experiment [6]. Further, the compound was called inactive in experiment [7], in experiment [8], in experiment [9], in [10], in experiment [11] and in experiment [12]. In addition, the call in [13], in experiment [14], in experiment [15], in [16] and in [17] was inactive.

Regarding `C[Si](Cn1cncn1)(c1ccc(F)cc1)c1ccc(F)cc1`, the half-maximal activity concentration (AC50) in experiment [1] is 67.7 µM (active); in experiment [2], 92.6 µM (active); in experiment [4] it was 50 µM (active); in experiment [7], 61.4 µM (active); in [9], 68.1 µM (active); in [10], 11.6 µM (active). In addition, the concentration at half-maximal activity (AC50) in experiment [14] is 63.1 µM (active); in [17], 39.3 µM (active). For the same compound, the compound was classed as inactive in [3], in experiment [5], in experiment [6], in experiment [11], in [12] and in experiment [13]. Moreover, the outcome in experiment [15] and in experiment [16] was inactive.

Regarding `CCc1cnc(C2=NC(C)(C(C)C)C(=O)N2)c(C(=O)O)c1` (stereo not given), the compound was called inactive in [1], in [2], in [3], in experiment [4], in [5] and in experiment [6]. The compound was classed as inactive in [7], in [8], in experiment [9], in [10], in experiment [11] and in [12]. The compound was called inactive in [13], in experiment [14], in [15], in [16] and in [17].

For the compound `CSc1nnc(C(C)(C)C)c(=O)n1N`, the compound was classed as inactive in experiment [1], in experiment [2], in experiment [3], in [4], in [5] and in experiment [6]. For the same compound, the result in experiment [18], in experiment [7], in experiment [8], in [9], in experiment [10] and in experiment [11] was inactive. Also, the call in experiment [12], in experiment [13], in experiment [14], in experiment [15], in [16] and in experiment [17] was inactive.

These data come from PubChem BioAssay (EPA / NIEHS).
